Compounds with a hit are over-represented: about 0.97% of the library has one in this group of screens.
RecA splice inh: Mtb RecA intein splicing inhibitors, primary screen, biochemical, fluorescence, HTS; cell-free RecA intein splicing; inhibition, % (no concentration beside the values); 290,000 compounds, 0.75% hits; AID 2221, 2009; in the data active means inhibition above about 30%
Rv3671c protease: Rv3671c serine protease inhibitors, primary screen, biochemical, fluorescence polarization, M. tuberculosis H37Rv. inhibition, % at 5.96 µM. AID 2606, 2010. P9WHR9. 320,000 compounds, 0.048% hits; in the data active means inhibition above about 38%;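 further: extracellular domain of Rv3671c used as enzyme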
Target sequence (P9WHR9 whole entry, looked up, the tested form may be a part): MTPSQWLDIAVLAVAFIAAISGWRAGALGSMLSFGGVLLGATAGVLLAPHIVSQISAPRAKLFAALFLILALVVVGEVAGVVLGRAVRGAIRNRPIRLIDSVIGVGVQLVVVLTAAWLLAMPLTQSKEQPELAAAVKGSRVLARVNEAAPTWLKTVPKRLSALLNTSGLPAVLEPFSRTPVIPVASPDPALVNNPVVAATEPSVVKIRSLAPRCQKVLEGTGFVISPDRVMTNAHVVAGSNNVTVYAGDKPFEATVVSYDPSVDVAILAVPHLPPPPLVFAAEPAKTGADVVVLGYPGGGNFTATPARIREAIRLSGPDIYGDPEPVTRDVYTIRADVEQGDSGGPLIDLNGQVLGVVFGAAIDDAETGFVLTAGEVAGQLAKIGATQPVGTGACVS
UGM FP inh: M. tuberculosis UGM enzyme inhibitors, primary screen, biochemical, fluorescence polarization, single point. purified UGM, fluorescence polarization probe displacement. inhibition, % at 10 µM. 320,000 compounds, 0.06% hits. AID 504406, 2011; in the data active means inhibition above about 10%, passing the limit was not always enough
MazF activator: activators of E. coli MazEF toxin-antitoxin RNase, primary screen, biochemical, fluorescence, uHTS; Endoribonuclease toxin MazF (Escherichia coli (strain K12)), P0AE70; FAM/BHQ RNA-DNA oligo cleavage fluorescence, 5 h; activation, % at 20 µM; 350,000 compounds, 0.32% hits; AID 504720, 2011; in the data active means activation above about 50%
Target sequence (P0AE70 whole entry, looked up): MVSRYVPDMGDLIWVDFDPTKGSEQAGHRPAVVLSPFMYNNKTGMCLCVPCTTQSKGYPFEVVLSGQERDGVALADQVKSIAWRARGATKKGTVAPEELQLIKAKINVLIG
Mtb betalactam: beta-lactam sensitization of Mtb H37Rv, H37Rv; 330,000 compounds, 0.27% hits; M. tuberculosis H37Rv growth with meropenem, percent inhibition; inhibition, % at 25 µM;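 further: growth measured after seven days incubation then overnight dye step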
TcdB inh: TcdB glycohydrolase inhibitors, primary screen, biochemical, single point, plate reader | inhibition, % at 9.99 µM | 350,000 compounds, 0.24% hits | TcdB glycohydrolase enzymatic assay | Toxin B (Clostridioides difficile), P18177; in the data active means inhibition above about 10%
GFP chromophore: counter-screen: blocks GFP chromophore formation, dose response, counter-screen, biochemical, fluorescence, homogeneous. shares compounds with RecA splice inh. AID 434968, 2010. 2,100 compounds, 83% hits. cell-free GFP chromophore formation. EC50, µM
Numbers stand for hits; - = inactive; ? = inconclusive; . = no result given. Unless noted, how the calls were made is not given here.

SMILES | RecA splice inh | Rv3671c protease | UGM FP inh | MazF activator | Mtb betalactam | TcdB inh | GFP chromophore
COc1ccc(CNC(=O)C[C@H]2C=C[C@H](NC(=O)CN(C)C)[C@H](CO)O2)cc1 | . | . | . | . | . | - | .
Cc1[nH][nH]c(=O)c1C(c1ccc(F)cc1)c1c(C)[nH][nH]c1=O | 97.8 | - | - | - | - | - | 0.616
O=c1c(Br)c(Br)cnn1-c1ccccc1 | . | . | . | - | . | - | .
CCOC(=O)C1=C(C)NC(SCc2cc(=O)[nH][nH]2)=C(C#N)C1c1cccs1 (configuration not stated) | 69.9 | - | - | - | - | - | 20.4
O=C(O)c1cccc(Cn2c(Cl)c(/C=N/Nc3ccccc3)sc2=O)c1 | 30 | - | - | - | - | . | -
COc1ccc(S(=O)(=O)Nc2ccc3c(c2)C(=O)N([C@@H](C)CO)C[C@H](C)[C@H](CN(C)S(=O)(=O)c2ccc(F)cc2)OCCCC[C@H](C)O3)cc1 | . | . | . | . | . | - | .
CSc1cccc(NC(=O)CSc2ncccc2C(=O)Oc2cccc([N+](=O)[O-])c2)c1 | - | - | - | - | - | - | .
[O-]C1=N/[N+](=C/c2ccc(Cl)cc2)CC1 | 72.7 | - | - | - | - | . | 28.6
COCC(=O)Nc1ccc2c(c1)C(=O)N(C)C[C@@H](OC)[C@@H](C)CN(C(=O)c1cnccn1)[C@H](C)CO2 | . | . | . | . | . | - | .
CCN(C(=O)CSc1ncccc1C(=O)Oc1cccc([N+](=O)[O-])c1)c1cccc(C)c1 | 32.8 | - | - | - | - | - | ?
CNc1cc(Cl)nc(SC)n1 | - | - | - | - | - | - | .
CC1(C)C=C2C(=NN(c3ccccc3)C(N)=C2C#N)CO1 | 90.4 | - | - | - | - | - | 1.49
CCOc1cc(C(c2c(C)[nH][nH]c2=O)c2c(C)[nH][nH]c2=O)ccc1OCc1ccc([N+](=O)[O-])cc1 | 99.1 | - | - | - | - | . | 0.326
CC(=O)Nc1ccc(NC(=O)c2ccc3c(c2)CCN3S(C)(=O)=O)cc1 | - | - | - | - | - | - | .
O=C(CSC1=NCCS1)Nc1nc2ccccc2s1 | - | - | - | - | - | . | .
O=C(Nc1ccc2nc3n(c(=O)c2c1)CCCCC3)c1c(F)ccc([N+](=O)[O-])c1F | 60 | - | - | - | - | - | 25
COCCOC(=O)C1=C(C)N=C2SCCC(=O)N2C1c1ccc(OC(=O)c2ccco2)cc1 (configuration not stated) | 33.1 | - | - | - | - | . | -
COCc1c(Br)c(C)nc(OCC(=O)N/N=C/c2ccco2)c1C#N | - | - | - | - | - | - | .
c1cc2cn[nH]c2cc1NC1CCCCCC1 | 89 | - | - | - | - | . | 16
O=C(Nc1ccc(N2CCOCC2)cc1)Nc1ccc2nsnc2c1 | 54.3 | - | - | - | - | - | -
CC1=NNC(=O)/C1=C\c1cn(-c2ccccc2)nc1-c1ccccc1 | 97 | - | - | - | - | - | 1.8
Cn1c(=O)[nH]c(=O)c2c1nc(Br)n2Cc1ccc(Cl)cc1 | . | . | . | - | . | - | .
COc1ccc(C(c2c(C)[nH]n(-c3ccccc3)c2=O)c2c(C)[nH]n(-c3ccccc3)c2=O)cc1OC | 98.4 | - | - | - | - | . | 1.27
C[C@H]1CN([C@@H](C)CO)C(=O)c2cccc(NC(=O)Nc3ccccc3)c2O[C@@H]1CN(C)S(=O)(=O)c1cn(C)cn1 | . | . | . | . | . | - | .
Cc1sc(NC(=O)CSC2=NCCS2)nc1-c1ccccc1 | 44.5 | - | - | - | - | . | -
SMILES | RecA splice inh | Rv3671c protease | UGM FP inh | MazF activator | Mtb betalactam | TcdB inh | GFP chromophore
[O-][n+]1c2c(nc3c1-c1ccccc1C3O)CCCC2 (configuration not stated) | 40.7 | - | - | . | - | . | 32.9
O=[N+]([O-])c1cc(O)c2ncccc2c1 | 37 | - | - | - | - | - | 12
CCN(CC)c1ccc2c(c1)CCCN2 | 33.3 | - | - | . | - | . | -
Cc1nn(-c2ccccc2)c(Cl)c1CN(C(=O)CCl)c1ccc(Cl)cc1 | 88 | - | - | - | - | - | 2.2
COc1ccc(OC(=O)N(C)C[C@@H]2OCc3cn(nn3)CCCC(=O)N([C@@H](C)CO)C[C@@H]2C)cc1 | . | . | . | . | . | - | .
O=C(C[C@@H]1CC[C@H]2[C@@H](COC[C@@H](O)CN2Cc2cccc(Cl)c2)O1)NCC1CCCCC1 | . | . | . | . | . | - | .
O=C(O)c1ccc(N2C(=O)/C(=C/c3ccc(-c4ccc([N+](=O)[O-])cc4)o3)C=C2c2ccccc2)cc1 | 32.2 | - | - | - | - | . | -
COc1cc(-c2ccc3oc(-c4ccsc4)cc(=O)c3c2)cc(OC)c1OC | . | - | - | - | - | - | .
O=C(C1CCCCC1)N1C[C@@H]2[C@H](c3ccccc31)[C@@H](CO)N2C(=O)Cc1ccccn1 | . | . | . | . | . | - | .
CCCNC(=O)Nc1ccc2c(c1)OC[C@H](C)N(Cc1ccccn1)C[C@H](C)[C@H](OC)CN(C)C2=O | . | . | . | . | . | - | .
O=C1CCCC2=C1C(c1ccc3c(c1)OCO3)c1c([nH]n(-c3ccccc3)c1=O)N2 (configuration not stated) | 74 | - | - | - | - | . | 14
C[C@@H]1CN([C@@H](C)CO)C(=O)c2cc(NC(=O)Nc3ccc(F)cc3)ccc2O[C@@H]1CN(C)C(=O)Nc1ccc2c(c1)OCO2 | . | . | . | . | . | - | .
C/C(CC(=O)Nc1ccccc1[N+](=O)[O-])=N\NC(=O)COc1ccccc1C | 69 | - | - | - | - | . | 21
C=CCOC(=O)C(=O)/C=C/c1ccc(OC)cc1 | . | . | . | . | . | - | .
C[C@@H]1CCCCO[C@H](CN(C)S(=O)(=O)c2ccccc2)[C@@H](C)CN([C@@H](C)CO)C(=O)c2cc(NC(=O)CCCN(C)C)ccc2O1 | . | . | . | . | . | - | .
CC(=O)Nc1ccc(SCC(=O)c2c(N)n(Cc3ccccc3)c(=O)n(C)c2=O)cc1 | - | - | - | - | - | - | .
C/C(CC(=O)Nc1cccnc1)=N\NC(=O)c1ccc([N+](=O)[O-])c(Cl)c1 | 61.1 | - | - | - | - | - | 34.7
Cc1ccc2c(c1)N(C(=O)CSc1nncn1C)C(C)(C)c1ssc(=S)c1-2 | 39 | - | - | - | - | . | 14
O=C(Cc1ccccn1)N[C@H]1CC[C@@H](CCn2cc(-c3ccc(F)cc3)nn2)O[C@H]1CO | . | . | . | . | . | - | .
CCC(=O)N(C)C[C@@H]1Oc2cc(C#Cc3ccccn3)ccc2S(=O)(=O)N([C@H](C)CO)C[C@@H]1C | . | . | . | . | . | - | .
CCCCn1[nH]c(-c2ccccc2)cc1=O | 97.3 | - | - | - | - | . | 2.82
O=C(C1CC1)N1CCCCN2[C@H](CO)[C@H](c3ccc(-c4ccncc4)cc3)[C@@H]2C1 | . | . | . | . | . | - | .
C[C@H]1CN([C@@H](C)CO)S(=O)(=O)c2ccc(C#CC3CCCCC3)cc2O[C@H]1CN(C)Cc1cccnc1 | . | . | . | . | . | - | .
